Source: PubChem BioAssay (several laboratories)
CASP6 VEID inh = caspase-6 (human) enzyme inhibition. P55212. purified caspase-6, Z-VEID-R110 cleavage fluorescence. inhibition, % at 12.5 µM. 350,000 tested, 0.53% active. AID 686996;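 active means mean inhibition across replicates at least about 35%, with every replicate also reaching that limit, limit read from the data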
SIRT5 inh = sirtuin-5 (human) deacylase inhibition. Purified SirT5, succinyl-peptide AMC, trypsin-coupled fluorescence. inhibition, % at 15 µM. 330,000 tested, 1.1% active. AID 652115; in the data active means inhibition above about 15%
Target sequence (Q9NXA8 whole entry, looked up): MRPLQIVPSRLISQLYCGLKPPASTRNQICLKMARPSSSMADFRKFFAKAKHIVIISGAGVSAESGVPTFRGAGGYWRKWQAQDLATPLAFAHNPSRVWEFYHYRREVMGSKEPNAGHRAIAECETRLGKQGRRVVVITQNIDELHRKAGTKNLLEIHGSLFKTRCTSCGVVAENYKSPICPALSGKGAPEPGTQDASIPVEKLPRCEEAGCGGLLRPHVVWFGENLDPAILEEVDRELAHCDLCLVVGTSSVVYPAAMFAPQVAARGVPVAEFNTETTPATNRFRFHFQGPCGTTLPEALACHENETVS
UBC9 SUMO inh = blocks human SUMOylation mediated by UBC9 | HTRF SUMOylation assay, SAE1/SAE2 + UBC9, in vitro | 290,000 tested, 0.36% active | inhibition, % at 35 µM | P63279 | AID 2006; in the data active means inhibition above about 50%, passing the limit was not always enough
NSD2 HMT inh = inhibitors of human histone methyltransferase NSD2; O96028; NSD2 peptide methylation, AlphaScreen, 120 min; inhibition, % at 12.5 µM; 310,000 tested, 0.54% active; in the data active means inhibition above about 50%
Hits are given with their value; ! = repeats disagree. Shown are actives, neighbours in structure and some others; about 1.6% of the full set was active somewhere.

COc1ccc(-c2nnc(SCCC(=O)O)n2-c2ccccc2)cc1OC was read as CASP6 VEID inh inactive, SIRT5 inh 15, UBC9 SUMO inh inactive and NSD2 HMT inh inactive.
For c1coc(CSSCc2ccco2)c1 the results were CASP6 VEID inh 82 and SIRT5 inh inactive.
`O=C(/C=C/c1ccccc1)Nc1cccc(S(=O)(=O)Nc2ccccc2F)c1` gave CASP6 VEID inh inactive, SIRT5 inh 25, UBC9 SUMO inh inactive and NSD2 HMT inh inactive.
`CNC[C@@H]1Oc2ncc(-c3cccc(F)c3)cc2C(=O)N([C@@H](C)CO)C[C@@H]1C` gave CASP6 VEID inh inactive and SIRT5 inh inactive.
O=C(NCc1ccccc1)c1nc(S(=O)(=O)Cc2ccccc2)ncc1Cl was read as CASP6 VEID inh inactive, SIRT5 inh inactive, UBC9 SUMO inh inactive and NSD2 HMT inh inactive.
`Oc1ccc(-c2csc(Nc3ccccn3)n2)cc1O` gave CASP6 VEID inh inactive, SIRT5 inh inactive, UBC9 SUMO inh inactive and NSD2 HMT inh inactive.
For Cc1ccc(F)cc1NC(=O)N1CCN(c2ccnc3cc(Cl)ccc23)CC1 the results were CASP6 VEID inh inactive, SIRT5 inh inactive, UBC9 SUMO inh inactive and NSD2 HMT inh inactive.
`Cc1cc(NC(=O)Cn2c(=O)n(Cc3ccccc3)c(=O)c3ccccc32)no1` gave UBC9 SUMO inh 52 and NSD2 HMT inh inactive.
`C[C@H]1CN([C@@H](C)CO)C(=O)c2cc(NC(=O)Cc3cn(C)c4ccccc34)ccc2O[C@H]1CN(C)Cc1ccc(C(=O)Nc2ccccc2N)cc1` gave CASP6 VEID inh inactive and SIRT5 inh 20.
C[C@@H]1CN([C@@H](C)CO)C(=O)c2cccc(NC(=O)C3CC3)c2O[C@@H]1CN(C)S(=O)(=O)c1cn(C)cn1 was read as CASP6 VEID inh inactive and SIRT5 inh inactive.
For CCCn1c(SCC(=O)N2CCCC(C)C2)nnc1-c1ccccn1 (stereo unspecified) the results were CASP6 VEID inh inactive, SIRT5 inh 24, UBC9 SUMO inh inactive and NSD2 HMT inh inactive.
O=C(CCS(=O)(=O)c1ccc(Br)cc1)NC1CCCCCC1 was read as CASP6 VEID inh 61, SIRT5 inh inactive, UBC9 SUMO inh inactive and NSD2 HMT inh inactive.
Screening CN(C)CCn1c(NCc2ccc3c(c2)OCO3)nc2ccccc21 returned CASP6 VEID inh inactive, SIRT5 inh 31, UBC9 SUMO inh inactive and NSD2 HMT inh inactive.
O=[N+]([O-])c1cc2oc3c(c2c(C=NCc2ccncc2)c1O)CCCC3 was read as UBC9 SUMO inh inactive and NSD2 HMT inh 65.
C/C(=C/C(=O)NCc1ccccc1)C(=O)O was read as UBC9 SUMO inh 52 and NSD2 HMT inh inactive.
Cc1ccc(S(=O)(=O)N2[C@@H](c3ccc(C(C)(C)C)cc3)C(C(=O)O)=CC[C@H]2c2ccc(Cl)cc2)cc1 was read as CASP6 VEID inh inactive and SIRT5 inh 16.
Screening CCC/C=C/c1ccc(CN2C(C)C(=O)N(Cc3cn(CCC4OCCCO4)nn3)CCS2(=O)=O)cc1 (stereo unspecified) returned CASP6 VEID inh inactive and SIRT5 inh 22.
`C[C@@H]1CN([C@H](C)CO)C(=O)Cc2cc(NC(=O)CCN3CCOCC3)ccc2O[C@@H]1CN(C)S(=O)(=O)c1ccc(F)cc1` gave CASP6 VEID inh inactive and SIRT5 inh inactive.
Screening COc1ccc(S(=O)(=O)Nc2ccc3c(c2)C(=O)N([C@H](C)CO)C[C@H](C)[C@@H](CN(C)C(=O)NC2CCCCC2)OCCCC[C@@H](C)O3)cc1 returned CASP6 VEID inh inactive and SIRT5 inh inactive.
For Cc1nn(CC(=O)N/N=C/c2ccc3c(c2)OCO3)c(C)c1Br the results were CASP6 VEID inh inactive, SIRT5 inh inactive, UBC9 SUMO inh 50 and NSD2 HMT inh inactive.
CCCC(C)C(=O)Nc1nc(C)c(-c2csc(Nc3ccc(Cl)cc3)n2)s1 (stereo unspecified) was read as CASP6 VEID inh inactive, SIRT5 inh 31 and UBC9 SUMO inh inactive.
For Cc1noc(C)c1S(=O)(=O)N(C)C[C@@H]1Oc2c(NS(=O)(=O)c3cn(C)cn3)cccc2C(=O)N([C@@H](C)CO)C[C@@H]1C the results were CASP6 VEID inh inactive and SIRT5 inh inactive.
For Oc1ccc(NCc2cccc(OCc3ccccc3)c2)cc1 the results were CASP6 VEID inh inactive, SIRT5 inh inactive, UBC9 SUMO inh inactive and NSD2 HMT inh inactive.
